Compound activity: PubChem BioAssay, National Center for Advancing Translational Sciences (NCATS)
In the library only some 7.3% were active in any assay of this set; here they are far more common.
HCV inh – blocks hepatitis C virus. Potency, µM (series often up to 41.8 µM), usual class: inhibitors. Huh7.5.1 HCVcc-Cre infection, luciferase reporter, 44 h. actives 3.4% (n = 340,000). AID 651820; active = well fitted inhibition curve with a large enough effect; inconclusive = small, poorly fitted or top-dose-only effect, or another doubt; inactive = no such curve, though single readings can be large or run the other way
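Reporter virus HCVcc-Cre (~0.5 moi) infects cells exposed to compound; seeding density 1,000 cells/well with 4 h settling beforehand. Luminescence, 15 sec read, taken 44 h post-infection following a 15 min RT substrate incubation.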
VACV Venus inh – vaccinia inhibition (Venus reporter); Vaccinia virus Venus reporter expression, fluorescence; AID 720580; Potency, µM (series often up to 36.5 µM), usual class: inhibitors; actives 0.46% (n = 330,000); calls by dose curve; tested in A549 cells; also: nearly all actives have a fitted effect of over 30% in size
VACV mCherry inh – vaccinia inhibition (mCherry reporter) | Vaccinia virus mCherry reporter infection, fluorescence | Potency, µM (titrated, usually from 36.5 µM), usual class: inhibitors | AID 720579 | actives 0.63% (n = 310,000); calls by dose curve; tested in A549 cells; also: nearly all actives have a fitted effect of over 35% in size
FMDV antiviral – blocks foot and mouth disease virus. FMDV antiviral cell-based qHTS. Potency, µM (top dose mostly 57.9 µM), hits mostly inhibitors. actives 1.2% (n = 410,000); calls by dose curve; tested in HEK293T cells; also: read-out not given here; nearly all actives have a fitted effect of over 45% in size
HCMV antiviral – inhibitors of human cytomegalovirus; HFF cells, HCMV-luciferase reporter, 72 h; stronger effect = lower value; activity change, negative = inhibition, % at 57.5 µM; actives 4.5% (n = 410,000); in the data active = activity change below about -60%; inconclusive = no clear call, values can overlap the other calls; inactive = above about -39%
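Human foreskin fibroblasts infected with luciferase-reporter HCMV at MOI 1 PFU/cell, compounds at two doses. Luciferase measured 72 h post infection; normalized to buffer-only basal and Salinomycin (10uM) controls.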
Numbers stand for hits; – = inactive; ? = inconclusive; · = no result given; + = active, no number; [ ] = remark or other dose.

SMILES | HCV inh | VACV Venus inh | VACV mCherry inh | FMDV antiviral | HCMV antiviral
CCOc1ccccc1C(=O)Nc1nnc(C(C)C)s1 | 13µM | – | – | – | –
CC(=O)Nc1ccc(Nc2cc3c(cn2)nc(-c2cccc(F)c2)n3C)cc1 | · | · | · | · | –
COc1ccc(N2CCN(C(=O)COC(=O)CC(NC(N)=O)c3ccc(Cl)cc3)CC2)cc1 (centres undefined) | · | – | – | ? | -62.0
Cc1ccc(C)c(N2CCN(C(=O)C3CCCN(S(=O)(=O)c4c(C)noc4C)C3)CC2)c1 (centres undefined) | 11.2µM | – | – | – | –
N#CCSc1nc2c(sc(=S)n2Cc2ccco2)c(=O)n1-c1ccc(F)cc1 | ? | · | · | ? | -107
CC(C)C[C@@H](CN1CCCC1CN1C(=S)NC[C@@H]1Cc1ccc(O)cc1)N1C[C@H](Cc2ccc(O)cc2)N(CC2CCCCC2)C1=S (some centres undefined) | ? | 10µM | ? | ? | -98
O=c1c2ccccc2sn1-c1ccccc1 | ? | – | – | ? | -83
CCNC(=S)Nc1ccc2c(c1)c(=O)n(C)n2Cc1cccc(C(F)(F)F)c1 | · | – | – | – | –
CC(C)(C)S(=O)(=O)/C(C#N)=N/Nc1ccc(Cl)cc1 | ? | ? | – | ? | -82.4
Cc1csc2nc(COc3ccc(NC(=O)c4ccccc4F)cc3)cc(=O)n12 | · | – | – | – | –
CC1CCN(CC(O)COCCOc2ccc(Br)cc2)CC1 (centres undefined) | ? | – | – | – | ?
Cc1ccc2cc(CNCc3cccc4ccccc34)c(N3CCC(O)CC3)nc2c1 | · | – | – | – | ·
COc1cc2c(cc1OC)C(=O)C(CC1CCN(Cc3ccccc3)CC1)C2 (centres undefined) | 1.4µM | – | – | ? | –
CCc1ccc(Nc2n[n+](-c3ccccc3)c(-c3cccc(C)c3)s2)cc1 | 32µM | – | – | – | –
COc1cccc(/C=N/NC(=O)C(C)n2nc(C)c([N+](=O)[O-])c2C)c1O (centres undefined) | ? | ? | ? | – | –
Cc1ccc(C)c(CN2C(=O)c3ccccc3Sc3ccc(C(=O)N4CCC5(CC4)OCCO5)cc32)c1 | · | – | – | – | -72
CCOC(=O)[C@]12CCC=C1N(Cc1ccc(Cl)cc1Cl)C(=O)[C@H](CC(=O)NCc1ccccc1)C2 | · | – | – | – | –
CCCNS(=O)(=O)c1cc(-c2nnc3c4ccccc4c(C)nn23)ccc1OC | · | – | – | – | ?
CCOC(=O)c1ccc(NC(=O)C(Cc2ccccc2)NS(=O)(=O)c2ccc(Br)s2)cc1 (centres undefined) | · | – | – | – | –
CN1NC(=O)CC1c1ccccc1 (centres undefined) | – | – | – | – | –
Cc1cc2nsnc2c(S(=O)(=O)N2CCN(C)CC2)c1C | – | – | – | – | –
Cc1ccccc1OCC(=O)Nc1ccc(N2CCN(C(=O)c3ccco3)CC2)cc1 | ? | ? | ? | 28.2µM | -72.8
COc1cc(NC(=O)CCC(=O)c2cccs2)cc(OC)c1 | – | – | – | – | –
O=C(NCC(c1cccnc1)N1CCc2ccccc21)c1cccc(F)c1 (centres undefined) | · | – | – | – | –
CC(=O)Nc1ccc(NC(=O)Cn2c(=O)n(-c3ccc(C)cc3)c(=O)c3oc4ccccc4c32)cc1 | – | – | – | – | -64.9
SMILES | HCV inh | VACV Venus inh | VACV mCherry inh | FMDV antiviral | HCMV antiviral
Cc1cc(C)c(S(=O)(=O)NCc2ccc3c(c2)CCN3C(=O)c2ccccc2)c(C)c1 | · | – | – | ? | -60
Cc1nn(S(=O)(=O)c2ccc(C(C)(C)C)cc2)c(C)c1S(=O)(=O)N1CCCCCC1 | · | – | – | – | –
Cc1cccc(N2CCN(C(=O)C3CCN(S(=O)(=O)c4c(C)noc4C)CC3)CC2)c1C | 12.6µM | – | – | ? | –
CCn1c(SCC(=O)Nc2ccc(F)cc2)nc2ccccc2c1=O | – | · | · | – | -69
Cc1ccc(NC(=O)CSCC(=O)N(C)CC(=O)Nc2ccccc2C(F)(F)F)cc1 | – | – | – | – | –
CC1(C)CC(=O)C(N=Nc2cc(C(F)(F)F)ccc2Cl)=C(O)C1 | – | · | · | – | -62
Cc1ccc2cccc(NC(=O)c3ccc(-c4ccc(Cl)cc4Cl)o3)c2n1 | · | – | – | – | –
COc1ccc(-c2c[n+](CC(=O)OC3CC(C)CCC3C(C)C)c3n2CCC3)cc1 (centres undefined) | ? | · | · | 13µM | -100
COc1ccccc1CCNCc1ccc(OC)c(OCc2ccccc2)c1 | 10µM | · | · | ? | ?
Cc1ccc(-n2ncc(C(=O)NCCN3CCc4ccccc4C3)c2C2CCN(C(=O)OC(C)(C)C)CC2)cc1 | · | – | – | – | +
CCCCn1c(=O)c2[nH]c(C34CC5CC(CC3C5)C4)nc2n(CCCO)c1=O | · | · | · | – | ·
O=C(c1cccs1)N(Cc1nc2sc3c(c2c(=O)[nH]1)CCCC3)C1CCCC1 | ? | – | 13µM | – | -71
O=c1onc(-c2ccccc2)n1Cc1ccc([N+](=O)[O-])cc1 | · | – | ? | – | -75
NCCc1ccn[nH]1 | – | – | – | – | -67
COc1cccc(Oc2nc3c(c(=O)n(Cc4ccccc4F)c(=O)n3C)n2C)c1 | · | – | – | – | –
COc1ccc(CNC(=O)c2ccc(-c3ccccc3)cc2)cc1 | – | – | –[1.46 µM] | – | –
Cc1ccc2c(c1)-n1c(nc3ccc(C)cc3c1=O)C(Cc1ccc(O)cc1)NC2=O (centres undefined) | ? | · | · | · | –
Cc1ccc(SCc2cc(=O)[nH]c(N3CCN(Cc4ccc5c(c4)OCO5)CC3)n2)cc1 | – | – | · | – | -63
COc1ccc(N2CCN(c3oc(-c4ccco4)nc3C#N)CC2)cc1 | – | – | – | – | –
Cc1ccccc1Cn1cc(NC(=O)CSc2nc3c(c(C(F)(F)F)n2)CCc2ccccc2-3)cn1 | 13µM | · | · | – | –
Cn1nnc2c(NCc3ccccc3)ncnc21 | · | – | – | – | –
Cc1sc2ncnc(N3CCC(C(=O)Nc4ccccc4C(C)(C)C)CC3)c2c1C | – | – | – | 25µM | –
CC(C)(C)C(C(=O)NC1CCCC1)N1CCN(c2ncccc2C#N)CC1 (centres undefined) | · | – | – | – | –
CCOC(=O)c1c(NC(C)=O)sc2c1CCN(Cc1ccccc1)C2 | ? | – | ? | – | –
COc1ccc(/C(C)=N/NC(=O)Cn2nc([N+](=O)[O-])cc2C)cc1 | – | – | – | – | –
SMILES | HCV inh | VACV Venus inh | VACV mCherry inh | FMDV antiviral | HCMV antiviral
O=C(Oc1ccc(C(=S)N2CCOCC2)cc1)c1ccc(Br)cc1 | – | – | – | – | -60.4
CCOc1ccc(NC(=O)CN2C(=O)COc3ccc(S(=O)(=O)NC4CCCC4)cc32)cc1 | · | – | – | – | –
CCN1C(C(=O)c2ccccc2)=C(OC(=O)c2ccccc2OC)c2ccccc2S1(=O)=O | · | ? | ? | – | -73
COc1cccc(CC(=O)Nc2c(C(=O)N3CCN(c4ccccc4)CC3)oc3ccccc23)c1 | · | – | – | – | –
COc1ccc(N(CC(=O)N/N=C/c2cccs2)S(=O)(=O)c2ccccc2)cc1 | ? | – | – | – | -66.7
Cc1ccc(C(=O)N/C(=C\c2ccc(Cl)cc2)C(=O)NC2CCCCC2)cc1 | · | ? | ? | – | -97.6
CC(=O)c1cc(C(=O)c2ccccc2)sc1Nc1ccccc1 | 12.6µM | ? | – | – | –
CCCCN(CC)CCCNC(=O)c1c(C)oc2ncnc(N3CCOCC3)c12 | · | – | – | – | -66
